# Data published in PubChem BioAssay AID1981 (Southern Research Specialized Biocontainment Screening …, 2009).
# Hit rate of the full screen: of about 2,200 compounds, about 480 (22%) were called active. Not all results are given here. Potency and affinity values are given separately. Values without a mark were called inactive. No rule for the calls is given here.
# Experiment: S. Typhimurium GFP fluorescence dose response in modified counterscreen for PhoP regulon inhibitor project (AID 1981);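 also: 0% = induced DMSO wells and 100% = uninduced wells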
# Conditions: 4 h; series mostly up to 150 µM; inhibition: at the top concentration
row,Compound,inhibition
1,COc1cc(CNc2ccc(CNc3ncn[nH]3)cc2)ccc1OCC(=O)NC(C)(C)C,-18.5%
2,O=S(=O)(NCc1ccccc1)c1cccc(S(=O)(=O)N2CCOCC2)c1,-12.6%
3,Cn1c(CC(=O)Nc2ccc(Cl)c(Cl)c2)nnc1SCC(=O)Nc1nccs1,-18.6%
4,O=C(COC(=O)c1n[nH]c2ccccc12)NC(=O)NC12CC3CC(CC(C3)C1)C2,-1.95%
5,Oc1ccc(C=Nc2cccc3ncccc23)c(O)c1,15.1%
6,O=C(COc1ccccc1)NC(=S)Nc1ccc2c3c(cccc13)CC2,3.59%
7,Cc1c(C)n(Cc2ccccc2)c2ncnc(NN)c12,7.72%
8,O=C(NCCCN1CCCC1=O)c1ccc(Cl)c(NS(=O)(=O)c2ccc(F)cc2)c1,3.52%
9,Cc1ccc(NC(=O)C(=O)NCCOc2ccccc2Cl)cc1,-11.4%
10,CN(CCC(=O)Nc1ccc(Br)cc1)Cc1ccccc1,10.8%
11,COc1ccccc1CC(=O)N1CCN(c2ccccn2)CC1,-30%
12,COC(=O)c1ccc2nc(C(F)(F)F)[nH]c2c1,3.82%
13,O=c1cc(-c2ccc([N+](=O)[O-])cc2)nc2cc(-c3ccc(Cl)cc3)[nH]n12,-9.22%
14,COC(=O)c1c(C(=O)OC)c(-c2cccc(C)c2)n2c1CS(=O)(=O)C2,-3.11%
15,O=C(NCc1ccc2c(c1)OCO2)c1ccc(-n2cnnn2)cc1,-1.24%
16,COC(=O)c1ccccc1NC(=O)CS(=O)(=O)Cc1nc(-c2ccc(C)cc2)oc1C,-3.17%
17,COCCn1cc(C(=O)N2CCC(C)CC2)c2c3ccccc3n(C)c2c1=O,-18.2%
18,C=CCNc1ncnc2c1[nH]c1ccc(Cl)cc12,29.7%
19,C=CCNc1ncnc2c1[nH]c1ccc(C)cc12,35.9%

row,Compound,inhibition
1,O=c1cc(Cc2ccccc2)[nH]c(=S)[nH]1,32.9%
2,CCNC(=O)COC(=O)CCC(=O)c1cccs1,14.6%
3,Cc1cccc(OCC(=O)N2CCN(Cc3ccncc3)CC2)c1,-3.8%
4,O=C(CN(c1ccc(F)cc1)S(=O)(=O)c1ccc2c(c1)OCCO2)NCc1cccnc1,-5.53%
5,COc1ccc(-c2ccc3c(N)c(C(=O)c4cccc(OC)c4)sc3n2)cc1,16.2%
6,N#Cc1nc(-c2ccco2)oc1NCCCN1CCOCC1,-7.05%
7,CCSc1cc(N2CCCC2)nc(-c2cccc(C)c2)n1,-4.48%
8,COc1cccc(-n2c(SCC(=O)Nc3ccc4c(c3)CCC4)nc3ccccc3c2=O)c1,19.7%
9,CCOc1ccc(NC(=O)CCC(=O)n2nc(C)cc2C)cc1,1.24%
10,Cc1ccc(CNC(=O)C2CCCN(S(=O)(=O)c3c(C)noc3C)C2)cc1 (stereo unspecified),1.56%
11,O=C(c1ccccc1S(=O)(=O)NCc1ccccc1)N1CCCC1,-24.7%
12,CC(=O)Nc1ccc(-n2nnnc2SCC(=O)Nc2cccc(NC(=O)c3ccco3)c2)cc1,2.42%
13,O=[N+]([O-])c1ccccc1/C=N/N1CCN(c2ccncc2S(=O)(=O)N2CCCCC2)CC1,-9.65%
14,C=CCNC(=O)CC(=O)N/N=C/c1ccc(C(=O)OC)cc1,1.15%
15,Cc1ccc(Cn2c(=N)n(CC(=O)c3ccc([N+](=O)[O-])cc3)c3ccccc32)cc1,-11.2%
16,Cc1ccc(C(=O)NC(=S)Nc2cccc3c(C)cc(C)nc23)cc1,-12.6%
17,COC(=O)c1ccc(Nc2cc(C)nc3ccccc23)cc1,-13%
18,COc1ccc2nc(-c3ccccc3)cc(OC)c2c1,-1.78%
19,COc1ccc(/C=N/NC(=O)CC(=O)NCc2cccnc2)cc1,-0.29%

row,Compound,inhibition
1,CN1c2ccccc2C(C)(C)[C@]12C=Cc1cc(O)ccc1O2,8.27%
2,CC(=O)Nc1cccc(OC(=O)c2ccoc2C)c1,-14.3%
3,Nc1ccc(C2(c3ccc(N)cc3)c3ccccc3-c3ccccc32)cc1,18.9%
4,Cc1ccc(C(=O)NCC(=O)OCC(=O)N2CCCc3ccccc32)cc1,-12.3%
5,O=C(N/N=C/c1cn(-c2ccccc2)nc1-c1ccc(F)cc1)c1ccc2c(c1)OCO2,30.2%
6,O=C(NNC(=O)c1ccccc1-n1cccc1)c1ccc(Cl)c(Cl)c1,-16.2%
7,O=C(Cn1ncc2c(=O)oc3ccccc3c21)N1CCN(c2ccccn2)CC1,2.19%
8,CC(C)Nc1cc(C(F)(F)F)nc(-c2ccccn2)n1,-21.8%
9,O=C1c2ccccc2C(=O)N1Cc1nc(-c2ccccn2)no1,-13.3%
10,N#Cc1ccc(N=c2ssnc2Cl)cc1,8.15%
11,CC(C)CCNC(=O)C(c1ccco1)N(Cc1ccc(F)cc1)C(=O)c1snc(C(N)=O)c1N (stereo unspecified),-5.54%
12,COc1cc(C2C(C(=O)c3ccc(C)o3)=C(O)C(=O)N2CCc2ccccc2)ccc1O (stereo unspecified),11.2%
13,NC(=O)c1c(NC(=O)CN2C(=O)CCC2=O)sc2c1CCCCC2,-16.9%
14,CCOC(=O)c1c(NC(=O)Nc2ccc(C)cc2)sc2c1CCN(C)C2,-0.83%
15,CC(C)(C)C1CCc2c(sc(NC(=O)c3cccs3)c2C(=O)N2CCCCC2)C1 (stereo unspecified),8.2%
16,O=[N+]([O-])c1ccc(-n2nnnc2-c2ccccc2)c([N+](=O)[O-])c1,14.8%
17,CN(C)C(CNC(=O)Nc1cccc(Cl)c1)c1cccnc1 (stereo unspecified),3.94%
18,Cc1cc2c(c(=O)n1C)C(Cc1ccccc1)C(C#N)=C(N)O2 (stereo unspecified),-7.35%
